# From PubChem BioAssay (NCATS)
# Where “and” joins values, the source holds several entries; their conditions need not be identical. Identical values can stand only once. Inconclusive results are not listed. Where a call stands in place of a potency, no number is given. The source holds several records for some structures; these can differ, active in one and inactive in another. Calls of active or inactive are those of the source. Unless noted, the call rests on the fitted dose curve; in most records, active means well fitted curve in the direction sought with a large enough effect; inconclusive means small, poorly fitted or top-dose-only effect, or another doubt; inactive means no such curve, though single readings can be large; an effect the other way counts as inactive or inconclusive.
# Columns and labels:
# [1] = AP1 Signaling Pathway (AID 357; active means well fitted curve in either direction with a large enough effect, not every such curve was filed as active;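 further: ME-180 reporter cells stimulated with EGF at its EC50 level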); conditions: ME-180 AP-1-bla reporter, EGF-induced, beta-lactamase ratio, 5 h
# Summary of the method: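 Cells are seeded overnight, exposed to compound titrations and an EC50 level of EGF for 5 hours at 37 °C, then loaded with CCF4 dye for 2.5 hours. Beta-lactamase activity under the AP-1 element is read as a blue/green ratio.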
# [2] = target: Cytochrome P450 1A2 (Homo sapiens) (UniProt P05177); assay: p450-cyp1a2 (AID 410; calls by dose curve; further: potency means the concentration at half of the fitted maximal effect)
# Summary of the method: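 Luminescent readout of luciferin formed from Luciferin-ME by human CYP1A2; data normalized against complete inhibition by 57 uM furafylline. Enzyme 20nM, substrate 100uM at Km, 100mM KPO4 buffer, 60 min reaction at room temperature.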
# [3] = NFAT Signaling Pathway (AID 444; active means well fitted curve in either direction with a large enough effect, not every such curve was filed as active;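 further: carbachol stimulus at about its EC50 of 1 µM final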); conditions: Jurkat NFAT-bla M1, carbachol, beta-lactamase ratio, 5 h
# Summary of the method: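 Jurkat cells carrying an NFAT-driven β-lactamase reporter and co-transfected muscarinic M1 receptor were treated with compound plus carbachol (1 uM final, an EC50 level) for 5 h at 37 °C. CCF4 loading followed for 1 h at RT; 460/530 nm ratio gave %activity.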
# [4] = Stat Signaling Pathway (AID 446; active means well fitted curve in either direction with a large enough effect, not every such curve was filed as active;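 further: ME-180 cervical cancer cells given 40 pM IL-6 alongside compound; SIE-controlled beta-lactamase reporter measured as 460/530 nm FRET emission ratio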); conditions: ME-180 SIE beta-lactamase reporter, IL-6 stimulated, 5 h
# Summary of the method: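 Screening format detects activators and inhibitors alike: ME-180 SIE-bla cells stimulated at 40 pM IL-6 for 5 hrs with compound, then dual-emission beta-lactamase read at 405 nm excitation.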
# [5] = target: Glucocorticoid receptor (Homo sapiens) (UniProt P04150); assay: GR-GFP Redistribution (AID 450;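 active means compounds whose dose series gives a full or clear partial fitted curve of increased nuclear translocation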; further: potency means the concentration at half of the fitted maximal effect); conditions: U2OS GR-GFP nuclear translocation, laser cytometry, 2 h
# [6] = target: Glucocorticoid receptor (Homo sapiens) (UniProt P04150); assay: GR-EFC Redistribution (AID 451; calls by dose curve; further: potency means the concentration at half of the fitted maximal effect); conditions: CHO-K1 GR-EFC translocation, beta-gal luminescence, 2 h
# Summary of the method: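 CHO-K1 cells stably expressing nuclear-localized β-gal enzyme acceptor and GR fused C-terminally to the enzyme donor fragment; ligand-driven nuclear translocation restores β-gal by complementation. Compounds titrated up to 46 uM final, 2 h at 37 °C; luminescence read.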
# [7] = target: Mitogen-activated protein kinase 10 (Mus musculus) (UniProt Q61831); assay: JNK3 AlphaScreen Assay (AID 530; active means well fitted curve in either direction with a large enough effect, not every such curve was filed as active;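 further: kinase came from lysate of stimulated human HepG2 cells; signal reports phosphorylation of biotinylated GST-cJun 1-79 at Ser73 with 10 µM ATP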)
# Summary of the method: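 Inhibitors reduce antibody binding to phosphorylated biotin-cJun, lowering AlphaScreen luminescence. Lysates from HepG2 cells pre-activated by IL-1beta plus TNF-alpha supplied JNK3; compounds were titrated.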
# [8] = target: 3',5'-cyclic-AMP phosphodiesterase 4B (Homo sapiens) (UniProt Q07343); assay: qHTS Assay for Inhibitors of PDE-IV (AID 607; active means well fitted activation curve with a large enough effect in the main read-out, with a control signal flat, not every such curve was filed as active)
# Summary of the method: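 The readout is membrane depolarisation from a cAMP-sensing CNG channel, detected with a potential dye at ex 535/em 590. Cells were HEK293-derived (endogenous PDE-IV) at 1000 cells/well, titrated up to 22.9 uM final.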
# [9] = target: Guanine nucleotide-binding protein G(i) subunit alpha-1 (Homo sapiens) (UniProt P63096); assay: qHTS Assay for Inhibitors of RGS12 GoLoco Motif Activity (Green Fluorophore) (AID 879);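 further: negative values mean loss of peptide binding seen as reduced polarization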
# Summary of the method: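 Fluorescence polarization assay: 50 nM Gαi1 with 10 nM FITC-labeled RGS12 GoLoco peptide in 10 mM Tris pH 7.5, 150 mM NaCl, 0.1 mM GDP, 0.05% NP40, 10 min at room temperature with compound.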
# [10] = qHTS Assay for Identification of Small Molecule Agonists for Thrombopoietin (TPO) Signaling Pathway (AID 917)
# Summary of the method: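 IL-3-dependent murine pro-B Ba/F3 cells, stably transfected with human TPO receptor and GpIIb-promoter luciferase, are incubated 24 hrs at 37 C with test compound and 26 pM TPO; luciferase signal is read after 10 min at room temperature.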
# [11] = target: Muscarinic acetylcholine receptor M1 (Rattus norvegicus) (UniProt P08482); assay: qHTS Assay for Antagonists of Acetylcholine Muscarinic M1 Receptor: Measurement of IP-One Response (AID 944); further: nearly all actives have a fitted effect of over 75% in size
# Summary of the method: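 M1-CHO (rat), 2000 cells/well, overnight recovery; cpd 10 min; carbachol EC80 (200 nM), 30 min, HEPES buffer + 50 mM LiCl pH 7.4; IP-One HTRF, Ex 337, Em 620/665 nm.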
# [12] = target: Pyruvate kinase (Leishmania mexicana) (UniProt Q27686); assay: qHTS Validation Assay for Inhibitors of Leishmania Mexicana Pyruvate Kinase (AID 945)
# Summary of the method: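 Luminescent ATP detection (PKLight) after a 1 h room-temperature reaction of 0.2 nM LmPYK E451W mutant with 0.5 mM PEP and 0.1 mM ADP at pH 7.2. Activity is normalized to DMSO-only control wells.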
# [13] = target: Pyruvate kinase PKM (Homo sapiens) (UniProt P14618); assay: qHTS Assay for Activators of Human Muscle Pyruvate Kinase (AID 954; active means well fitted curve in the direction sought with a large enough effect, not every such curve was filed as active)
# Summary of the method: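 Reaction: 0.1 nM purified PKM2 with 0.5 mM phosphoenolpyruvate and 0.1 mM ADP, room temperature, 1 h. Readout: luciferase-based ATP luminescence after stop reagent. Activators judged against a 0.3 nM enzyme column.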
# [14] = target: alpha-glucosidase (Oryza sativa, rice) (UniProt Q653V4); assay: Counterscreen for Glucocerebrosidase Inhibitors: qHTS Assay for Rice alpha-Glucosidase at pH 5.0 (AID 997)
# Summary of the method: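 Rice alpha-glucosidase (4 nM final) with 400 uM 4-methylumbelliferyl-alpha-D-glucopyranoside in citrate buffer pH 5.0, 20 min at room temperature, stopped at pH 10; fluorescence 365/440 nm, compounds 0.7 nM–77 uM, AC50 from Hill fits.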
# [15] = qHTS Assay for Lipid Storage Modulators (AID 1519; calls by dose curve); conditions: Drosophila S3 cells, BODIPY lipid droplet/cell ratio, laser cytometry, cells loaded with oleic acid
# Summary of the method: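 Cells seeded at 5,000 per well were treated with compounds over a concentration series and loaded with oleic acid (400 uM, as added). Lipid droplet fluorescence (488 nm excitation, 500-530 nm channel) was read by laser-scanning cytometry and normalized to 20 uM Triacsin C.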
# [16] = target: Ubiquitin carboxyl-terminal hydrolase 1 (Homo sapiens) (UniProt O94782); assay: Inhibitors of USP1/UAF1: Pilot qHTS (AID 504865);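 further: rhodamine fluorescence freed from ubiquitin-rhodamine substrate followed over time; top concentration of the series differs between compounds; nearly all actives have a fitted effect of over 35% in size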
# Summary of the method: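 Enzyme-free wells gave the negative control, while test wells held 1nM USP1/UAF1 preincubated with compound for 15 min at room temperature. Ub-Rho at 150nM final started the reaction, and fluorescence at 480/540 nm was recorded kinetically.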
# [17] = target: DNA dC->dU-editing enzyme APOBEC-3G (Homo sapiens) (UniProt Q9HC16); assay: qHTS for inhibitors of Vif-A3G interactions: Validation (AID 588379)
# Summary of the method: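 HeLa cells stably expressing Vif and A3G-eYFP, 700 cells/well, incubated overnight at 37 deg C, then exposed to compound overnight at 37 deg C. Inhibition of Vif-mediated degradation read as increased yellow fluorescence (Ex 488/Em 500-530) by laser-scanning cytometry.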
# [18] = test system: Zika virus NS2B-NS3 protease; assay: Primary screen GU AMC qHTS for Zika virus inhibitors (AID 1347154); further: nearly all actives have a fitted effect of over 70% in size
# Summary of the method: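 Unlinked Zika NS2B hydrophilic domain/NS3 protease domain noncovalent complex (25 nM final) in 10 mM Tris-HCl pH 8.0, 0.01% Tween 20, with AMC peptide substrate. Fluorescence (ex 340, em 450 nm) change over 15 min, room temperature; percent inhibition fitted to 4-parameter Hill equation.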
# [19] = Primary qHTS for small molecule stabilizers of the endoplasmic reticulum resident proteome: Secreted ER Calcium Modulated Protein (SERCaMP) assay (AID 1508630)
# Summary of the method: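 GLuc-SERCaMP-expressing SH-SY5Y cells, pretreated 16 h with compound, are challenged with thapsigargin to empty ER calcium stores; after 4 h, coelenterazine is added directly to the medium and luminescence is imaged.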
# [20] = target: Cytochrome P450 2D6 (Homo sapiens) (UniProt P10635); assay: qHTS Assay for Inhibitors and Substrates of Cytochrome P450 2D6 (AID 891); further: nearly all actives have a fitted effect of over 60% in size; further: potency means the concentration at half of the fitted maximal effect;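 on activity change, negative = inhibition: luciferin methyl ether substrate demethylated by CYP2D6 with NADPH regeneration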
# Summary of the method: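 Human CYP2D6 (5 nM) with 30 uM Luciferin-ME EGE (at Km) in 100 mM KPO4, compound preincubated 10 min, then NADPH regeneration system for 60 min at room temperature. Luciferin read by luminescence; normalized to 1.43 uM quinidine.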
# [21] = target: Cytochrome P450 3A4 (Homo sapiens) (UniProt P08684); assay: qHTS Assay for Activators of Cytochrome P450 3A4 (AID 885); further: nearly all actives have a fitted effect of over 65% in size
# Summary of the method: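 Steps: enzyme/substrate mix dispensed; compound added, 10 min RT; NADPH regeneration solution added, 60 min RT; luciferin detection buffer stops reaction; 20 min later luminescence measured.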
# [22] = target: Cytochrome P450 2C19 (Homo sapiens) (UniProt P33261); assay: qHTS Assay for Inhibitors and Substrates of Cytochrome P450 2C19 (AID 899); further: nearly all actives have a fitted effect of over 60% in size; further: potency means the concentration at half of the fitted maximal effect
# Summary of the method: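 Human CYP2C19 (5nM) with Luciferin-H EGE at 10uM (its KM) in 50mM KPO4 was preincubated with compound for 10 min at 37C. NADPH regeneration started a 60 min 37C reaction. Luciferin was read by luminescence, normalized to 57uM ketoconazole.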
# [23] = Confirmation and Secondary Assay for Modulators of Hemoglobin Beta Chain Splicing at IVS2 654 locus (AID 910)
# Summary of the method: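 HeLa cells stably carrying EGFP interrupted by mutant beta-globin IVS2-654 intron (CMV-driven) were treated with compound for 2 days at 37C; corrected splicing was scored as total peak GFP intensity per well (488 nm excitation, 500-520 nm emission).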
# [24] = Confirmation and Secondary Assay for Modulators of Hemoglobin Beta Chain Splicing at IVS2 705 locus (AID 930);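 further: HeLa cells stably expressing the EGFP-705 splicing reporter; GFP fluorescence per well restored by corrected splicing of the IVS2-705 intron in EGFP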
# Summary of the method: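 Read-out: total peak GFP fluorescence per well (488 nm excitation, 500-520 nm emission) by laser-scanning cytometry. Cells: HeLa EGFP-705 splicing reporter, 2 days compound exposure in Optimem/2% FCS.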
# [25] = target: Alpha-galactosidase A (Homo sapiens) (UniProt P06280); assay: Counterscreen for Glucocerebrosidase Inhibitors: qHTS Assay for Human alpha-Galactosidase at pH 4.5 (AID 992)
# Summary of the method: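 Concentration-response curves (0.7 nM to 77 uM final) were modeled with the Hill equation to give AC50. Reactions: 2 nM enzyme, 80 uM fluorogenic alpha-galactoside, pH 4.5 citric acid buffer, 20 min, room temperature.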
# [26] = measured here: cell count channel max response
# [27] = measured here: lipid channel max response
# Chain of Cytochrome P450 3A4 (Homo sapiens) (P08684 whole entry, looked up): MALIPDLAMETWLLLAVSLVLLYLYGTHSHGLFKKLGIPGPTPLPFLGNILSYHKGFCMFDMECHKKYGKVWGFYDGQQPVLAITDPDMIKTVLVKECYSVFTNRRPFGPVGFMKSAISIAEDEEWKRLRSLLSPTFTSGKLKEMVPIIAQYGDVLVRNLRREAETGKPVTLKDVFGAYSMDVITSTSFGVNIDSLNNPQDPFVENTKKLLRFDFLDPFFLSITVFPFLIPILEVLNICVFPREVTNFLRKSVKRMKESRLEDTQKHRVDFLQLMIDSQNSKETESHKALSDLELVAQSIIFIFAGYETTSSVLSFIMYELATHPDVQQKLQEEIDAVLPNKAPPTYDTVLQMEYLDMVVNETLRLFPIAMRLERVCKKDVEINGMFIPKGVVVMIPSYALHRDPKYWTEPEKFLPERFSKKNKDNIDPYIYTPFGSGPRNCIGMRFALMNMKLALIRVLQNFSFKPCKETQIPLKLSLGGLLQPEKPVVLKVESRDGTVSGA
# Chain of DNA dC->dU-editing enzyme APOBEC-3G (Homo sapiens) (Q9HC16 whole entry, looked up): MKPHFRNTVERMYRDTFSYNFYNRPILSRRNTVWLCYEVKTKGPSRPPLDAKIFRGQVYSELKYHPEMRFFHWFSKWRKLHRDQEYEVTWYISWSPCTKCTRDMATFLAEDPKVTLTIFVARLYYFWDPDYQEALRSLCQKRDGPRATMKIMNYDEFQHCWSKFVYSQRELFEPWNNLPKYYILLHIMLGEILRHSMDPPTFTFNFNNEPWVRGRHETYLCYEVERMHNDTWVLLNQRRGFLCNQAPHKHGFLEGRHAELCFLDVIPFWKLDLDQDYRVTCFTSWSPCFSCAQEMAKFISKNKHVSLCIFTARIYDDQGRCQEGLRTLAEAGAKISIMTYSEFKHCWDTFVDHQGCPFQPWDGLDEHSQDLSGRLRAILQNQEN
# Chain of Pyruvate kinase (Leishmania mexicana) (Q27686 2-499 E452W): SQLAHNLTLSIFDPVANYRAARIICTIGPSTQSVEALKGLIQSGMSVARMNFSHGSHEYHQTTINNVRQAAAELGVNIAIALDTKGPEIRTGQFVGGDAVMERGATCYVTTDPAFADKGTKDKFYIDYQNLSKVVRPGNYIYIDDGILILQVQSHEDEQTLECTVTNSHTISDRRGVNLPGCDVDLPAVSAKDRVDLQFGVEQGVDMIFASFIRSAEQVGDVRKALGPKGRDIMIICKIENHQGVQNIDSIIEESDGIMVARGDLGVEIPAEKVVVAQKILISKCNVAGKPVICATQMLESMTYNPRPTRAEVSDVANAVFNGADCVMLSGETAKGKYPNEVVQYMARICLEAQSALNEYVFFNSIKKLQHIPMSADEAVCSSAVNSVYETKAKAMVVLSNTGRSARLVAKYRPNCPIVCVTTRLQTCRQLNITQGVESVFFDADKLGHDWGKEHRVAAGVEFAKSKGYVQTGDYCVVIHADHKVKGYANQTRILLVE
# Chain of Glucocorticoid receptor (Homo sapiens) (P04150 whole entry, looked up, the tested form may be a part): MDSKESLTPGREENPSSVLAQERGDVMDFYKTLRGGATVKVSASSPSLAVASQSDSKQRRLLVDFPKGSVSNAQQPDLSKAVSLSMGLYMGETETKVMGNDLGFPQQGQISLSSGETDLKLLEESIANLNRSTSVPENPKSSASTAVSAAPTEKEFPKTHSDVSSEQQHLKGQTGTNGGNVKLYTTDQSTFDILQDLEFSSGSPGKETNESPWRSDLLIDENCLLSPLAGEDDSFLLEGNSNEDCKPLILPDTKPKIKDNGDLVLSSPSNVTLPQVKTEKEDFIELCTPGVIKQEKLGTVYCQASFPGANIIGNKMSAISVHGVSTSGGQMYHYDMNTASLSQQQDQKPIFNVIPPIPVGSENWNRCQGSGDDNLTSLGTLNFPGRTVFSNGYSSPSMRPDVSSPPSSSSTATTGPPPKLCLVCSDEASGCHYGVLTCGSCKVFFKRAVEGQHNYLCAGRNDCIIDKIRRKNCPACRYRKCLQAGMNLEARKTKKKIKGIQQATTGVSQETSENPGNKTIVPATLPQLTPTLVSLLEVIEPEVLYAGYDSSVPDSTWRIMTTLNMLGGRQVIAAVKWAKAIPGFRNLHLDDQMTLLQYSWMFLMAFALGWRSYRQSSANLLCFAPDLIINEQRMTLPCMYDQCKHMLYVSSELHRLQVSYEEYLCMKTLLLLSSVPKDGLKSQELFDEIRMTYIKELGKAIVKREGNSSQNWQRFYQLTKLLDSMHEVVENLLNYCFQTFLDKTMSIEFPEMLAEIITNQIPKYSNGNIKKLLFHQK
# Chain of Cytochrome P450 2C19 (Homo sapiens) (P33261 whole entry, looked up): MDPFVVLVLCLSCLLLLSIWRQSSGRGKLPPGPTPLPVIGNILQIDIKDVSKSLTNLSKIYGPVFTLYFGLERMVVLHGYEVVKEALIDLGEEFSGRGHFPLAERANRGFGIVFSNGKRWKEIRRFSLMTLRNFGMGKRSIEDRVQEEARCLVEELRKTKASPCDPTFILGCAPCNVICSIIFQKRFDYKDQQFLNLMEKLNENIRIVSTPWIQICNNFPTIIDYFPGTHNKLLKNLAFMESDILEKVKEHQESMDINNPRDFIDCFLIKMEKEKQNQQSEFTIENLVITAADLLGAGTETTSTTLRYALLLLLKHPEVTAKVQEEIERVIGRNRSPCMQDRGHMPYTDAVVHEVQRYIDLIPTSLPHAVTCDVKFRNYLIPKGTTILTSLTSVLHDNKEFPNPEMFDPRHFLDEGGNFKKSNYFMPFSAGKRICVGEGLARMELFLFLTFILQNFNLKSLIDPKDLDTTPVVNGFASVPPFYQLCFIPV
# Chain of Pyruvate kinase PKM (Homo sapiens) (P14618 whole entry, looked up): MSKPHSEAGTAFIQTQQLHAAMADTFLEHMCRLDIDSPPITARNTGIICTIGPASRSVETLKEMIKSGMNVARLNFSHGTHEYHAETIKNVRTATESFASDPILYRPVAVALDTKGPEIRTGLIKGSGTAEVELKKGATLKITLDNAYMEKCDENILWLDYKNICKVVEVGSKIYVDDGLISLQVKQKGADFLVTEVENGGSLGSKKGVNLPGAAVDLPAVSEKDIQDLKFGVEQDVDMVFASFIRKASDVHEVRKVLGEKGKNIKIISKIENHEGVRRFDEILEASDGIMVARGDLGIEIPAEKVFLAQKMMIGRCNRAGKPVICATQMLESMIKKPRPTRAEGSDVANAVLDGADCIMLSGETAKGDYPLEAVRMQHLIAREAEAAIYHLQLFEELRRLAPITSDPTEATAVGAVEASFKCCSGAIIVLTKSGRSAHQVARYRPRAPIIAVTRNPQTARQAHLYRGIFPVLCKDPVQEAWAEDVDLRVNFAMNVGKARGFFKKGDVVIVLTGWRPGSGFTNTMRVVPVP
# Chain of Cytochrome P450 2D6 (Homo sapiens) (P10635 whole entry, looked up): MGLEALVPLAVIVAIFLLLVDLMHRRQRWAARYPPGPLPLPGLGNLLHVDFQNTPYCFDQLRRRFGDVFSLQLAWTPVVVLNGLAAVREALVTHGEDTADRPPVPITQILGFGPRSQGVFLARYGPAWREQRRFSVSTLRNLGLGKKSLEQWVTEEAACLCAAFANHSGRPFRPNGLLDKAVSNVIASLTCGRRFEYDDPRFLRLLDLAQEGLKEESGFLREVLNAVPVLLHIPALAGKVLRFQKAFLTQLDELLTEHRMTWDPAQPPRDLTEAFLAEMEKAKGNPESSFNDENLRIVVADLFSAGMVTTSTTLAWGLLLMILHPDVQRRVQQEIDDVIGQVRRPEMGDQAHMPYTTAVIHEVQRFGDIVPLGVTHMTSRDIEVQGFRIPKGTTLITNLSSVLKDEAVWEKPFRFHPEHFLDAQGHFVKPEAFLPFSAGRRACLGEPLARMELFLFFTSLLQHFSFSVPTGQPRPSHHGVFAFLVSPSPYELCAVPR
# Chain of 3',5'-cyclic-AMP phosphodiesterase 4B (Homo sapiens) (Q07343 whole entry, looked up): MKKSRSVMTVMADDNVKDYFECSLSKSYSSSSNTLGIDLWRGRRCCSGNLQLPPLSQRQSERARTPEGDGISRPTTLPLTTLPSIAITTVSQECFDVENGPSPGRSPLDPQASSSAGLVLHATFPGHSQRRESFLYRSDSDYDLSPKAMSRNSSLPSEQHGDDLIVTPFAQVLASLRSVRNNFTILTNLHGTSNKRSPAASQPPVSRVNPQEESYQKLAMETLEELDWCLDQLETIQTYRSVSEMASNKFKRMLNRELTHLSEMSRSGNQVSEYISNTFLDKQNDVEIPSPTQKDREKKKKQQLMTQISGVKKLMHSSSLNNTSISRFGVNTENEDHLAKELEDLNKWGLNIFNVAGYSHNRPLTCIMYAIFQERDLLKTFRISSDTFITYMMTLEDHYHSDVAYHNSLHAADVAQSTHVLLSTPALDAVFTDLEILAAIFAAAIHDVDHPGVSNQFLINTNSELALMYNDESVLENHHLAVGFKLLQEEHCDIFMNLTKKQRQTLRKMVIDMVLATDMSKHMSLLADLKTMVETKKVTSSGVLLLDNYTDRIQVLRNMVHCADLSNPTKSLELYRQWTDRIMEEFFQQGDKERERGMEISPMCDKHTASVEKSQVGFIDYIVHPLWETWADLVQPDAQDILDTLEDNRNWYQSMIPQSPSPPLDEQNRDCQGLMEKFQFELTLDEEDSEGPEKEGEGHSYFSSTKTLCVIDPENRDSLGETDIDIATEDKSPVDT
# Chain of Guanine nucleotide-binding protein G(i) subunit alpha-1 (Homo sapiens) (P63096 whole entry, looked up): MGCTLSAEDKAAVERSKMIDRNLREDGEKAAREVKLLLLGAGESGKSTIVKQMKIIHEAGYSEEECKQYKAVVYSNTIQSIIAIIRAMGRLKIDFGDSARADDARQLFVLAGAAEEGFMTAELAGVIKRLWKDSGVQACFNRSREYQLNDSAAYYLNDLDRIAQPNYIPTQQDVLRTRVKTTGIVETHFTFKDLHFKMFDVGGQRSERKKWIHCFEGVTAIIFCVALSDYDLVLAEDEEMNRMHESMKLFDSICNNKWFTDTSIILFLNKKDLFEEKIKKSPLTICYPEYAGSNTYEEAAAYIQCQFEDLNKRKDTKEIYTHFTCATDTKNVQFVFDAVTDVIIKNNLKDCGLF
smiles,measurement,setting,value
O=C(NCCNC[C@@H](O)COc1ccc(O)cc1)N1CCOCC1,"activity change, negative = inhibition",[1]; at 17.2 µM (top of the series),-7.17% (inactive)
same,"activity change, negative = inhibition",[1]; at 38 µM (top of the series),-6.28% (inactive)
same,Potency,[2],inactive
same,"activity change, negative = inhibition",[3]; at 17.2 µM (top of the series),-2.05% (inactive)
same,"activity change, negative = inhibition",[3]; at 38 µM (top of the series),-2.2% (inactive)
same,"activity, negative = inhibition",[4]; at 17.2 µM (top of the series),6.36% (inactive)
same,"activity, negative = inhibition",[4]; at 38 µM (top of the series),-6.64% (inactive)
same,Potency,[5],> 46 µM (inactive) and > 20.6 µM (inactive)
same,Potency,[6],> 46 µM (inactive) and > 20.6 µM (inactive)
same,Potency,[7],inactive
same,Potency,[8],inactive
same,outcome,[9],inactive
same,Potency,[10],inactive
same,Potency,[11],inactive
same,Potency,[12],inactive
same,outcome,[13],inactive
same,outcome,[14],inactive
same,"activity change, negative = inhibition",[15]; at 25.7 µM (top of the series),-1.5% (inactive)
same,"activity change, negative = inhibition",[15]; at 57.5 µM (top of the series),-3.4% (inactive)
same,max response,[15]; [26],-11.7% and -2.05%
same,max response,[15]; [27],-12.6% and -5.19%
same,Potency,[16],inactive
same,Potency,[17],inactive
same,Potency,[18],inactive
same,Potency,[19],inactive
CC(C)NC[C@H](O)c1ccc2ccccc2c1,"activity change, negative = inhibition",[1]; at 17.2 µM (top of the series),1.15% (inactive)
same,"activity change, negative = inhibition",[3]; at 17.2 µM (top of the series),-18.4% (inactive)
same,"activity, negative = inhibition",[4]; at 17.2 µM (top of the series),-5.4% (inactive)
same,Potency,[5],> 20.6 µM (inactive) and > 46 µM (inactive)
same,Potency,[6],> 20.6 µM (inactive) and > 46 µM (inactive)
same,Potency,[7],inactive
same,Potency,[8],inactive
same,Potency,[20],3.16 µM (active)
same,"activity change, negative = inhibition",[15]; at 25.7 µM (top of the series),-2.39% (inactive)
same,"activity change, negative = inhibition",[15]; at 57.5 µM (top of the series),-0.481% (inactive)
same,max response,[15]; [26],2.13% and 8.48%
same,max response,[15]; [27],-2.74% and 9.7%
same,Potency,[16],inactive
same,Potency,[17],inactive
same,Potency,[18],inactive
same,Potency,[19],inactive
O=C(O)[C@@H]1CN[C@@H](C(=O)O)C1,Potency,[18],inactive
same,Potency,[19],inactive
CC1=C(\C=C/C(C)=C/C=C\C(C)=C\C(=O)O)C(C)(C)CCC1,"activity change, negative = inhibition",[1]; at 17.2 µM (top of the series),-3.06% (inactive) and -11.4% (inactive)
same,"activity change, negative = inhibition",[1]; at 38 µM (top of the series),-26.4% (inactive) and 3.96% (inactive)
same,Potency,[2],inactive and 20 µM (active)
same,"activity change, negative = inhibition",[3]; at 38 µM (top of the series),4.1% (inactive)
same,Potency,[5],> 46 µM (inactive) and > 20.6 µM (inactive)
same,Potency,[6],> 46 µM (inactive) and > 20.6 µM (inactive)
same,Potency,[7],inactive
same,Potency,[8],inactive
same,outcome,[9],inactive
same,Potency,[21],inactive
same,Potency,[20],inactive and 2 µM (active)
same,Potency,[22],inactive and 5.01 µM (active) and 12.6 µM (active)
same,outcome,[23],inactive
same,Potency,[10],inactive
same,outcome,[24],inactive
same,Potency,[12],inactive
same,outcome,[13],inactive
same,outcome,[25],inactive
same,outcome,[14],inactive
same,"activity change, negative = inhibition",[15]; at 25.7 µM (top of the series),0.599% (inactive) and 0.957% (inactive)
same,max response,[15]; [26],-6.58% and 5.14%
same,max response,[15]; [27],-6.6% and 8.88%
same,Potency,[16],inactive
same,Potency,[17],inactive
same,Potency,[18],inactive
same,Potency,[19],inactive
CN1C/C(=C/c2ccc(B(O)O)cc2)C(=O)/C(=C/c2ccc(B(O)O)cc2)C1,Potency,[18],inactive
same,Potency,[19],inactive
